The campaign covered roughly 24,000 compounds. About 1,200 (5%) were called active. Roughly 2% stayed inconclusive and do not appear here. No rule for the calls is given here. A selection follows.
Test: Mycobacterium tuberculosis H37Rv growth inhibition, putative kinase inhibitor library, confirmatory dose response (AID 2842);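 as to inhibition: bacteria incubated one week before Alamar blue readout; 0% = bacteria only wells and 100% = bacteria with high antibiotic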
Details: M. tuberculosis H37Rv growth inhibition; CC50: measured here: Vero cell cytotoxicity; inhibition: stronger effect = higher value

SMILES	inhibition	CC50 [µg/mL]
CC(=O)Nc1ccc(NC(=O)CSc2ccc(-c3ccc(Cl)cc3)nn2)cc1	0% (inactive)	–
O=C(COc1ccccc1F)NC1CC(=O)N(c2ccc(Cl)cc2)C1 (centres undefined)	7.9% (inactive)	–
CCOc1cccc2c1OC(c1cccnc1)N1N=C(c3cccc(O)c3)CC21 (centres undefined)	-10.5% (inactive)	–
O=C(CC1Nc2cccc3cccc(c23)NC1=O)Nc1ccc(F)cc1 (centres undefined)	27.5% (inactive)	–
COc1ccc2nc(NC(=O)c3cc(-c4ccccc4)nc4ccccc34)sc2c1	95.1% (inactive)	> 40
COc1cccc(C(=O)COC(=O)c2cc3cc(Br)cc(OC)c3oc2=O)c1	-0.935% (inactive)	–
CCOC(=O)c1nn(-c2ccc(C)cc2)c(=O)cc1NCc1ccncc1	-9.72% (inactive)	–
COc1ccc(/C=C2\SC(=S)N(CCC(=O)Nc3nccs3)C2=O)cc1OC	-4.88% (inactive)	–
COc1ccccc1N1C(=O)N(c2cccc([N+](=O)[O-])c2)C2CS(=O)(=O)CC21 (centres undefined)	-5.59% (inactive)	–
CCS(=O)(=O)c1ccccc1C(=O)Nc1sc2c(c1C(N)=O)CCC(C)C2 (centres undefined)	-17.6% (inactive)	–
O=C(Nc1ccc(F)cc1)c1cn(Cc2ccccc2)cc2c(=O)n(-c3ccccc3)nc1-2	-8.1% (inactive)	–
O=C(CCCc1ccccc1)Nc1c(C(=O)Nc2ccc3c(c2)OCO3)oc2ccccc12	-0.74% (inactive)	–
Fc1ccc2nc(Nc3nnc(-c4cccs4)o3)sc2c1	36% (inactive)	–
COc1cccc(-c2nc(C(N)=O)c3[nH]c(=O)n(-c4ccccc4F)c3n2)c1	-10.4% (inactive)	–
Cc1ccc(NC(=O)c2oc3ccccc3c2NC(=O)c2ccc([N+](=O)[O-])cc2)cc1	3.31% (inactive)	–
COc1ccc2cc(CCNC(=O)c3ccccc3OC)c(=O)[nH]c2c1	5.57% (inactive)	–
Cc1c(C(=O)O)c2cc(O)ccc2n1C	12.9% (inactive)	–
O=C(CN1C(=O)CCC1=O)Nc1nc(-c2ccc(Cl)c(Cl)c2)cs1	0.41% (inactive)	–
COc1ccc(Cl)cc1NC(=O)CSc1nnc(CCC(=O)O)c(=O)n1N	-10.7% (inactive)	–
O=C(Nc1nc2c(s1)CCCC2)c1coc2ccccc2c1=O	-2.85% (inactive)	–
O=C(NCc1ccc2[nH]c3c(c2c1)CCCC3)Nc1ccccc1	62.6% (inactive)	–
COc1ccc(Nc2ncnc(N)c2[N+](=O)[O-])c(OC)c1	0.53% (inactive)	–
Cc1ccc(-c2csc(Nc3ccc(O)c(C(=O)O)c3)n2)cc1	-6.04% (inactive)	–

Source: PubChem BioAssay AID2842 (Southern Research Institute, 2010)
